PubChem BioAssay

What follows are molecules tested on Plasmodium falciparum Sir2 (PF13_0152, Sir2A) (assay: pfSir2 binders on small-molecule microarrays, primary screen, biochemical, small-molecule microarray, 635 nm fluorescence (AID 1098;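 also: score merges spot fluorescence intensity with its signal-to-noise ratio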)). Details: small-molecule microarray binding, fluorescence 635 nm; higher = more signal.
`Cc1ccccc1C(O)C1C=CC2C(=O)N(c3ccccc3)C(=O)C2N1Nc1ccc(C(C)C)cc1` (stereo not given) showed a composite z-score of 0.623. `CCS[C@H]1[C@@H](C(=O)O)[C@H](c2ccc(C)cc2)N(S(=O)(=O)c2ccc(C)cc2)[C@@H]1CC` gave a composite z-score of 0.673. `COc1cc(NN2C(C(O)c3ccco3)C=CC3C(=O)N(c4ccccc4)C(=O)C32)cc(OC)c1OC` (stereo not given) was tested, and the composite z-score was 1.69. `CNS(=O)(=O)c1ccc(C)cc1` showed a composite z-score of 0.3. With `O=C1N(Cc2ccccc2)c2ccccc2[C@@H]2OC(c3ccc(OCCCO)cc3)=N[C@]12CCS(=O)(=O)c1ccccc1` the composite z-score was 0.833. Work on `COc1cc2c(cc1O)C(C1CC1)N(Cc1sc3ccccc3c1Cl)CC2` (stereo not given) yielded a composite z-score of 1.25. In the case of `Oc1ccc2cc[n+](Cc3sc4ccccc4c3Cl)cc2c1`, the composite z-score is reported as 0.23. With `CC(C)N1C(=O)C[C@@](C(=O)NCC(F)(F)F)(c2ccc([N+](=O)[O-])cc2)[C@H]1c1ccc(CO)cc1` the composite z-score was 1.42. Molecule `COCCCNC(=O)[C@@]1(C)c2ccccc2C(=O)N(C(C)C)[C@H]1c1ccc(CO)cc1` has a composite z-score of 0.572. `COCCOC(=O)N1C(=O)[C@@]2(c3cc(C#CCC(C(=O)OC)C(=O)OC)ccc31)[C@H](c1ccccc1OCCO)N1[C@H](c3ccccc3)[C@H](c3ccccc3)OC(=O)[C@H]1[C@@H]2C(=O)N1CCN(c2ncccn2)CC1` gave a composite z-score of 0.875. In the case of `CCOC(=O)[C@H]1C/C=C/C[C@H](C(=O)OCC)C(=O)O[C@H]2[C@@H](OC)O[C@H](CO)[C@@H](OC(=O)c3c(OC)cccc3OC)[C@@H]2OC1=O`, the composite z-score is reported as 0.615. Work on `C=C(COC)/C(=C/C[C@@H](OC(=O)c1ccncc1)c1ccc(CO)o1)c1cc(C(=O)OC)ccc1OC` yielded a composite z-score of 1.2. Work on `CC(C)N1C(=O)c2ccccc2[C@](C)(C(=O)NCCN2CCOCC2)[C@@H]1c1ccc(CO)cc1` yielded a composite z-score of 0.24. `COCCCNC(=O)[C@@H]1c2ccccc2C(=O)N(Cc2ccccc2Cl)[C@H]1c1ccc(CO)cc1` showed a composite z-score of 0.471. In the case of `CC(C)NC(=O)[C@@]1(c2ccc([N+](=O)[O-])cc2)CC(=O)N(C2CCCCC2)[C@@H]1c1ccc(CO)cc1I`, the composite z-score is reported as 1.04. `C=C(CCCC)/C(=C/C[C@H](OC(C)=O)c1ccccc1OCCO)c1cc(C(=O)OC)ccc1OC` showed a composite z-score of 1.3. `COCCOC(=O)N1C(=O)[C@@]2(c3cc(C#Cc4ccc(OC)cc4)ccc31)[C@H](c1ccc(O)cc1)N1[C@H](c3ccccc3)[C@H](c3ccccc3)OC(=O)[C@H]1[C@@H]2C(=O)N1CCc2cc(OC)c(OC)cc2C1` gave a composite z-score of 0.888. For `O=C1C2C=CC(C(O)Cc3ccccc3)N(n3cnnc3)C2C(=O)N1Cc1ccccc1` (stereo not given), the composite z-score was 0.386. `C=CC[C@]1(C(=O)NCc2ccccc2)N=C(c2ccc(OCCCO)cc2)O[C@H]1c1ccccc1N=[N+]=[N-]` gave a composite z-score of 1.33. In the case of `CCOC(=O)C[C@H]1[C@H](OC(=O)c2ccc(C(=O)c3ccccc3)cc2)[C@@H](NC(=O)c2ccc3ccccc3n2)c2cc(OCCCO)ccc2N1C(=O)c1ccccc1`, the composite z-score is reported as 0.772. For `CN(C)C(=O)[C@@]1(CCS(=O)(=O)c2ccccc2)COC(c2ccc(OCCCO)cc2)=N1`, the composite z-score was 0.656. `COc1ccccc1CN1C(=O)c2ccccc2[C@@H](C(=O)NC2CC2)[C@@H]1c1ccc(CO)cc1` showed a composite z-score of 0.743. `COC(=O)[C@H](Cc1ccccc1)N[C@@H](/C=C/C1CC1)[C@H](O)Cc1ccccc1` showed a composite z-score of 1.02. Work on `O=C1C2C=CC(C(O)c3cccc4ccccc34)N(Nc3ccccc3F)C2C(=O)N1c1ccccc1` (stereo not given) yielded a composite z-score of 0.927. With `O=C(CS)NCCCCCCNC(=O)[C@@H]1C[C@@H]2C(=O)N[C@@H](Cc3ccccc3)C(=O)N2[C@@H]1c1cccc(OCCO)c1` the composite z-score was 1.5. `NC(=O)NCC#Cc1ccc2c(c1)[C@]1(C(=O)N2)[C@H](C(N)=O)[C@H]2C(=O)O[C@H](c3ccccc3)[C@H](c3ccccc3)N2[C@@H]1c1ccc(O)cc1` was tested, and the composite z-score was 1.51. `CCCC[C@@H]1C[C@H]1[C@@H](NC(=O)c1cccs1)c1ccc(-c2ccccc2)cc1` gave a composite z-score of -0.0357. In the case of `C=CCOC(=O)[C@H]1[C@@H]2C(=O)O[C@@H](c3ccccc3)[C@@H](c3ccccc3)N2[C@@H](c2ccc(OCCOC(=O)[C@@H]3C[C@@H]4C(=O)N[C@@H](CCCCNC(C)=O)C(=O)N4[C@@H]3c3ccc(O)cc3)cc2)[C@]12C(=O)Nc1ccccc12`, the composite z-score is reported as 1.65. For `CCCCCCc1nc(-c2ccc(OC)nc2)cc2c1[Si](C(C)C)(C(C)C)O[C@H]2c1ccccc1`, the composite z-score was 1.33. Molecule `CC(C)C(CO)N1C(=O)[C@@H]2C3C(=O)OCCC/C=C\[C@H]3OC23C=CCN(CCN2CCOCC2)C(=O)[C@@H]13` (stereo not given in full) has a composite z-score of -0.768. For `C=C(COC)/C(=C/C[C@@H](OC(C)=O)c1ccc(OCCO)cc1)c1cnc2ccccc2c1`, the composite z-score was 1.14. With `CN(C)CCCCCCNC(=O)[C@@H]1C[C@@H]2C(=O)N[C@@H](Cc3ccccc3)C(=O)N2[C@@H]1c1ccc(O)cc1` the composite z-score was 1.51. `Cc1nc2cc(Br)ccc2c(=O)o1` was tested, and the composite z-score was -0.319. For `COCCOC(=O)N1C(=O)[C@@]2(c3ccccc31)[C@H](c1ccc(O)cc1)N1[C@H](c3ccccc3)[C@H](c3ccccc3)OC(=O)[C@H]1[C@@H]2C(=O)Nc1nc2ccccc2s1`, the composite z-score was 1.39. For `COCC(=C=CC[C@@H](O)c1cccc(OCCO)c1)C[C@@H](O)c1ccccn1`, the composite z-score was 0.976.
